# Measurements published in PubChem BioAssay.
# Active and inactive are the calls of the source.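 How the source made its calls, unless noted: active means inhibition above 20% together with a positive visual image hit; inconclusive means visual image hit but inhibition not above 20%; inactive means no visual image hit.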
# Tests used:
# [1] = inhibitors of TNFa-induced NFkB p65 translocation, primary screen, imaging, HUVEC, MLSMR starter and 10KST1 sets (AID 438); conditions: HUVEC TNFa-induced p65 nuclear translocation; cell count: measured here: nuclei count (cytotoxicity indicator), at 2.08 µM; inhibition: at 2 µM, stronger effect = higher value, 0% TNFa-plus-vehicle, 100% no-TNFa wells;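 further: compound added about 3h40 before a 20 min TNFalpha stimulation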;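 on inhibition: signal is the nuclear over cytoplasmic p65 intensity ratio per well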
# [2] = inhibitors of mutant huntingtin aggregation, primary screen, imaging, exon1htt(103Q)mCFP cells, high-content imaging (AID 483;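 active means visual image review flags a hit and inhibition of aggregation exceeds 20%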;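 further: compound exposure lasted 3 days before fixation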;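 on nuclei count: percent of the per-plate median nuclei count of sample wells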); conditions: exon1htt(103Q)mCFP cell line, aggregate imaging, at 2 µM; inhibition of aggregation: stronger effect = higher value; nuclei count: measured here: cell count, toxicity
# [3] = inhibitors of E-selectin induction by TNFa, primary screen, imaging, HUVEC, immunofluorescence, MLSMR starter and 10KST1 sets (AID 487;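 active means visually confirmed hit in the image check and inhibition above 20%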;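 on inhibition: signal is fraction of cell area covered by stained E-selectin grains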;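 on nuclei count: 100% = median nuclei count of all wells on the same plate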); conditions: HUVEC TNFalpha-induced E-selectin immunofluorescence imaging, at 2 µM; inhibition: stronger effect = higher value; nuclei count: measured here: cell number, toxicity
# [4] = molecular target: Voltage-gated potassium channel subunit beta-2 (Rattus norvegicus) (UniProt P62483); experiment: KvBeta enzyme negative modulators, primary screen, biochemical, NADPH fluorescence (AID 622;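 active means fluorescence slope higher than the sample average by over 3 SD, cut at about -0.22 in these data, passing the limit was not always enough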;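 further: slope of raw intensity against log time taken from 70 to 1610 s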); conditions: recombinant KvBeta, 4-cyanobenzaldehyde reduction, at 10 µM, stronger effect = higher value
# Sequence of Voltage-gated potassium channel subunit beta-2 (Rattus norvegicus) (P62483 whole entry, looked up): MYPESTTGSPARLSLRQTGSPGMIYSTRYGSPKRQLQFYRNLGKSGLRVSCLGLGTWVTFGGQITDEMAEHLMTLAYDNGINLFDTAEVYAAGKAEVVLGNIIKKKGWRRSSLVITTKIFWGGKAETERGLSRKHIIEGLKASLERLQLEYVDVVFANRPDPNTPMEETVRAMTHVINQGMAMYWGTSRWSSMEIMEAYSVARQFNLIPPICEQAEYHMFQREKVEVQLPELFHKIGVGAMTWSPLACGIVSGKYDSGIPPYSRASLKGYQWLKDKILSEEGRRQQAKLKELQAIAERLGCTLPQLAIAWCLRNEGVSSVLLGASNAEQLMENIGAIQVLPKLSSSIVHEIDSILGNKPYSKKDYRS
# [5] = molecular target: Voltage-gated potassium channel subunit beta-2 (Rattus norvegicus) (UniProt P62483); experiment: KvBeta positive modulators, primary screen, biochemical, NADPH fluorescence (AID 623;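 active means NADPH fluorescence slope more negative than the mean of all samples by about 3 SD, 99.7% confidence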;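 further: fluorescence intensity change per second fitted from 20 to 320 s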); conditions: Recombinant KvBeta, NADPH fluorescence decrease slope, 10 min; at 10 µM; stronger effect = lower value
# [6] = molecular target: Alpha-2C adrenergic receptor (Homo sapiens) (UniProt P18825); experiment: modulators of alpha2C/GIRK thallium flux, primary screen, cell-based, HEK293 alpha2C/GIRK1/2 (AID 624;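 active means fluorescence slope after compound addition differing from the mean of all screened samples at 99.7% confidence, in either direction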;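 further: slope of fluorescence ratio to pre-addition baseline per second over 15 to 24 s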); conditions: thallium flux BTC fluorescence, at 10 µM, actives lie on both sides
# Sequence of Alpha-2C adrenergic receptor (Homo sapiens) (P18825 whole entry, looked up): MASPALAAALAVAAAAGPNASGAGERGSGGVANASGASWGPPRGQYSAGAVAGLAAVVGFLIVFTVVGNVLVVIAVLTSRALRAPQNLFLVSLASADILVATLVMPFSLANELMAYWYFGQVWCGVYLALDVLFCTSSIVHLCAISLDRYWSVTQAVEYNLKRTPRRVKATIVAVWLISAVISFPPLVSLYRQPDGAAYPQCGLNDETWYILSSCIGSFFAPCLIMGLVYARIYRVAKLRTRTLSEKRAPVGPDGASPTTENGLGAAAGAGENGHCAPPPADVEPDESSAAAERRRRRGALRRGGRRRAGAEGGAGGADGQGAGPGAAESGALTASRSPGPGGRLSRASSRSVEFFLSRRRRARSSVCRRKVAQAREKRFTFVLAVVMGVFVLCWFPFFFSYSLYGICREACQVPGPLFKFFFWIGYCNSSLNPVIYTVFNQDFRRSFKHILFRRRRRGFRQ
# [7] = inhibitors of Sendai virus-induced IRF3 signaling, primary screen, TLR/RLR signaling modifier project, cell-based, Sendai virus stimulus, luciferase, 10K MLSCN set (AID 602276;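 active means inhibition at or above 50% at 10 µM; inactive means inhibition below 50%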;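 further: firefly luciferase from ISG56 promoter only with Renilla not read in this screen; 0% = Sendai virus plus DMSO and 100% = medium plus DMSO without virus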); conditions: HEK293 RL24 IRF3 luciferase reporter, at 10 µM, stronger effect = higher value
# [8] = inhibitors of poly I:C-induced TLR3 signaling, primary screen, cell-based, poly I:C stimulus, luciferase, 10K MLSCN set (AID 602277;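 active means inhibition of the reporter signal at or above 50%; inactive means inhibition below 50%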); conditions: HEK293-TLR3 RL24 IRF3 luciferase reporter, at 10 µM, stronger effect = higher value
SMILES,cell count [1],inhibition [1],inhibition of aggregation [2],nuclei count [2] [%],inhibition [3],nuclei count [3] [%],fluorescence slope [4],NADPH fluorescence slope [5],slope [6],inhibition [7],inhibition [8]
COc1cccc(C2=Nn3c(nnc3-c3ccccc3O)SC2)c1,436,3.4% (inactive),2.3% (inactive),99.4,25.3% (inactive),86.4,-0.312 (inactive),2.8e-05 (inactive),0.00345 (inactive),6.36% (inactive),19.2% (inactive)
COc1ccc(C(=O)N2CCSC2=S)cc1OC,677,-19.3% (inactive),-13.4% (inactive),97.5,55.8% (inactive),82.9,-0.457 (inactive),-2.6e-05 (inactive),0.00338 (inactive),4.55% (inactive),15% (inactive)
COC(=O)CSC1=NS(=O)(=O)c2ccccc21,340,1.2% (inactive),19.6% (inactive),91.3,45.9% (inactive),113,-0.5 (inactive),-3.6e-05 (inactive),0.00571 (inactive),20.5% (inactive),21.4% (inactive)
CCOC(=O)C(C(C)=O)c1nc(C)nc2c1nnn2Cc1ccccc1Cl (stereo not drawn),479,8.5% (inactive),-6% (inactive),96.1,-10.3% (inactive),106,-0.356 (inactive),-5.3e-05 (inactive),0.00379 (inactive),-11.2% (inactive),-19.4% (inactive)
c1ccc2c(c1)sc1nnnn12,375,-2.1% (inactive),-24.6% (inactive),112,-109% (inactive),115,-0.555 (inactive),-7.2e-05 (inactive),0.00357 (inactive),18% (inactive),27.2% (inactive)
CCc1nnc(-n2nc(C)cc2-c2ccccc2)n1N,648,-2.4% (inactive),0.6% (inactive),104,-20.7% (inactive),109,-0.551 (inactive),2.6e-05 (inactive),0.00642 (inactive),15.3% (inactive),22.1% (inactive)
CCN1C(=O)Cc2cc(S(=O)(=O)N3CCOCC3)ccc21,675,-2.9% (inactive),-11.1% (inactive),121,-38.7% (inactive),98.4,-0.435 (inactive),2.6e-05 (inactive),0.00585 (inactive),2.07% (inactive),-4.25% (inactive)
CCOc1ccc(N(CC(=O)NC2CCCCC2)S(=O)(=O)c2c(C)noc2C)cc1,710,-2.8% (inactive),33.7% (inactive),117,-52.9% (inactive),112,-0.616 (inactive),-2.8e-05 (inactive),0.00737 (inactive),-0.99% (inactive),17.1% (inactive)
CCOc1ccccc1N(CC(=O)NC1CCCC1)C(=O)CCCC(=O)Nc1ccccn1,369,5.3% (inactive),24.9% (inactive),102,-20% (inactive),122,-0.63 (inactive),-2.4e-05 (inactive),0.00589 (inactive),5.25% (inactive),19.7% (inactive)
CCOCCCNC(=O)c1ccc2c(c1)N(Cc1ccccc1)C(=O)CS2=O (stereo not drawn),754,-7.4% (inactive),-19% (inactive),94.2,-20.2% (inactive),125,-0.525 (inactive),-1e-05 (inactive),0.00701 (inactive),-4.11% (inactive),21% (inactive)
Cc1ccc(S(=O)(=O)N(CCO)c2cc3c(s2)CCCC3)cc1,689,-0.8% (inactive),20.5% (inactive),73.1,-151% (inactive),117,-0.404 (inactive),-2.1e-05 (inactive),0.00447 (inactive),9.96% (inactive),21.8% (inactive)
Cc1ccc(-n2c(-c3ccncc3)nnc2-c2cccs2)cc1,456,-3.2% (inactive),-22.5% (inactive),104,-55.2% (inactive),119,-0.384 (inactive),-4.2e-05 (inactive),0.0046 (inactive),11.8% (inactive),12.5% (inactive)
Oc1ccccc1-c1cc(C(F)(F)C(F)F)[nH]n1,337,-1% (inactive),1.9% (inactive),105,46.4% (inactive),106,-0.332 (inactive),-2e-05 (inactive),0.00606 (inactive),-13.1% (inactive),-54.6% (inactive)
Cc1cc(C(=O)CSc2nc3ccccc3[nH]2)c(C)n1C,659,5.3% (inactive),7.6% (inactive),113,-82.7% (inactive),123,-0.59 (inactive),-5.2e-05 (inactive),0.00445 (inactive),-46.8% (inactive),-155% (inactive)
CCCCCn1c(N2CCN(Cc3ccccc3)CC2)nc2c1c(=O)[nH]c(=O)n2C,675,1.9% (inactive),-11.5% (inactive),101,-13.6% (inactive),107,-0.625 (inactive),-2.8e-05 (inactive),0.0038 (inactive),14.2% (inactive),16.8% (inactive)
CN(C)/C=N/c1ncnc2c1cnn2-c1ccc(C(F)(F)F)cn1,565,-0.9% (inactive),-3.8% (inactive),110,21% (inactive),114,-0.583 (inactive),-4.6e-05 (inactive),0.0102 (inactive),-45.2% (inactive),-118% (inactive)
CCOC(=O)N1CCN(C(=O)c2c(-c3ccccc3)noc2C)CC1,816,0% (inactive),-5.9% (inactive),107,-27.3% (inactive),106,-0.421 (inactive),-4.8e-05 (inactive),0.00537 (inactive),14% (inactive),31.9% (inactive)
COC(=O)c1ccc2c(c1)C(=O)N(C1CCCCC1)C2=O,338,2.1% (inactive),-2.4% (inactive),107,-9.6% (inactive),96.9,-0.443 (inactive),-3.4e-05 (inactive),0.00524 (inactive),14.7% (inactive),13.8% (inactive)
COc1ccc(N=c2scc(-c3ccc(S(=O)(=O)N4CCOCC4)cc3)n2CCCO)cc1,974,-6.1% (inactive),23% (inactive),99.9,-218% (inactive),136,-0.319 (inactive),-2.9e-05 (inactive),0.00558 (inactive),41.4% (inactive),-19.4% (inactive)
O=C(Nc1cccnc1)c1noc2c1CCCCC2,253,-3.9% (inactive),14.8% (inactive),98.5,-1.4% (inactive),113,-0.325 (inactive),-1.6e-05 (inactive),0.00304 (inactive),33.4% (inactive),-4.09% (inactive)
CCn1cc(C(=O)O)c(=O)c2cc(F)c(N3CCN(C(=O)Nc4ccccc4)CC3)cc21,676,-14% (inactive),27.3% (inactive),68.8,-42.9% (inactive),101,-0.498 (inactive),-8.3e-06 (inactive),0.00493 (inactive),8.6% (inactive),10.7% (inactive)
CCCCC(CC)CNC(=O)C1CCCN(S(=O)(=O)c2cnc[nH]2)C1 (stereo not drawn),565,8.7% (inactive),2.1% (inactive),75.2,0.3% (inactive),104,-0.491 (inactive),-1.6e-05 (inactive),0.00613 (inactive),10.8% (inactive),15.8% (inactive)
O=C(CN1CCN(Cc2ccc(F)cc2Cl)C1=O)NCCCN1CCOCC1,477,7% (inactive),-27.6% (inactive),65.3,-63.8% (inactive),99.9,-0.523 (inactive),-3.8e-05 (inactive),0.00757 (inactive),0.912% (inactive),36.5% (inactive)
CCOC(=O)c1c(C)[nH]c(C(=O)Cn2c(=O)oc3ccccc32)c1C,256,7.6% (inactive),17.3% (inactive),97.3,31.3% (inactive),98.7,-0.285 (inactive),-6.3e-06 (inactive),0.00653 (inactive),-8.59% (inactive),-12.4% (inactive)
Cn1cnc(S(=O)(=O)Nc2ccc(C(F)(F)F)cc2)c1,480,2.2% (inactive),-3.4% (inactive),117,14.3% (inactive),103,-0.357 (inactive),-6.4e-05 (inactive),0.00601 (inactive),2.5% (inactive),18% (inactive)
COc1ccc2c(c1)C(C)=CC(C)(C)N2C(=O)CSc1nnc(-c2ccc(C)cc2)o1,362,12.5% (inactive),8.3% (inactive),106,14.4% (inactive),117,-0.451 (inactive),4.8e-05 (inactive),0.00352 (inactive),-7.74% (inactive),17.4% (inactive)
Cc1cc(-c2ccccc2)c(C#N)c(N)n1,331,-6.4% (inactive),-10.4% (inactive),94.7,-11.3% (inactive),115,-0.394 (inactive),-6.4e-07 (inactive),0.00466 (inactive),18.7% (inactive),34.2% (inactive)
COc1ccc(OCc2nc(C#N)c(N3CCN(c4ccc(OC)cc4)CC3)o2)cc1,479,2.9% (inactive),-2.2% (inactive),73.6,15.1% (inactive),89.2,-0.421 (inactive),2.3e-05 (inactive),0.0041 (inactive),-5.28% (inactive),3.87% (inactive)
